Results: the supplement of paper PMC6555819

Columns and labels:
Experiment in all cases: PBM binding z-score (relative to random genomic background probes); higher = stronger binding; sequences stand for … in GC…GCGATTGACAGCGTAGAATGAAGG
[1] = test system: RARb homodimer (NR concentration 270 nM)
Outline: (§1)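 Binding z-scores take random background probes as their reference. They come from custom Agilent 4×180K protein-binding microarrays incubated 1 h with ligand-free nuclear receptor dimers, with antibodies against each partner (one per run) detecting binding. Scanned fluorescence was regression-normalized.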

[2] = test system: RARg:RXRa (NR concentration 270 nM, RXRa partner concentration 90 nM)
Outline: as §1

[3] = test system: RARg homodimer (NR concentration 270 nM)
Outline: as §1

[4] = test system: RXRa DBDmut IVT, anti-RXR (DBD mutation: RXRa K156A/R161A, NR concentration 90 nM)
Outline: as §1

[5] = test system: RXRa homodimer (NR concentration 180 nM)
Outline: as §1

[6] = test system: THRa:RXRa (NR concentration 90 nM, RXRa partner concentration 90 nM)
Outline: as §1

[7] = test system: THRa homodimer (NR concentration 90 nM)
Outline: as §1

[8] = test system: VDR homodimer (NR concentration 270 nM)
Outline: as §1

| Sequence | PBM binding z-score [1] | PBM binding z-score [2] | PBM binding z-score [3] | PBM binding z-score [4] | PBM binding z-score [5] | PBM binding z-score [6] | PBM binding z-score [7] | PBM binding z-score [8] |
| --- | --- | --- | --- | --- | --- | --- | --- | --- |
| AGAATGAGGTTACCAAAGATCAAGGAAACGCTTG | 0.992 | 2.37 | 1.88 | 1.13 | 2.85 | 3.03 | 0.74 | 0.375 |
| CCTACTGGGCCACGATAGGTCATTGATTCAGTGA | 2.93 | 2.17 | 2.17 | -0.409 | 1.92 | 2 | -0.0133 | 0.0413 |
| CCTATTAGTTGACCTTAAGGGCAACCGAAGCTCG | 4.16 | 4.56 | 3.45 | 1.41 | 4.9 | 4.36 | 5.34 | 2.12 |
| TAAATGAGGTTATAAGATCAGGGAACGTTGCAAA | 0.147 | 1.79 | 0.975 | 1.21 | 2.24 | 1.9 | 0.348 | 0.859 |
| CCTTACGGGCCAAGGTTATAGCACGGGTGGTACG | 0.655 | 0.306 | 0.628 | -1.14 | 0.273 | 0.713 | 0.104 | 0.207 |
| TCGAGTTGGTTAGGGGCATTCAGAATGGCGTCGA | 0.661 | -0.158 | -0.398 | 1.95 | 0.163 | 0.835 | 0.169 | 3.32 |
| GCTATTAGTTGCAAGGGCAACCGAATGATTCTCG | 1.12 | 0.13 | 0.552 | 0.914 | 0.35 | 0.666 | 0.326 | 0.363 |
| ATCTCTGGGTAAAGATAGTTCAGTGAATGCAAAT | 1.1 | 0.61 | 0.989 | -0.0472 | 0.123 | 0.544 | -0.18 | 0.45 |
| AGAATGAGGGTATTAAGATCAGGGAATTGCGGTC | 0.61 | 0.0247 | 0.0754 | 0.633 | 0.379 | 0.534 | 0.27 | 0.315 |
| ACTAGCAGGCCAAGCGTCACTCAAGATTAGTCCG | -0.0548 | -0.358 | 0.0982 | -0.131 | -0.281 | -0.489 | -0.737 | -1.26 |
| CTTCCAAGGTCAGCAGGTCAGTGAAAGCGACGTG | 5.26 | 6.14 | 6.94 | 2.24 | 5.48 | 3.83 | 2.79 | 1.68 |
| TCGAGTAGGTTAGTCGGGGCACTCAGCCAACATA | 0.461 | 0.0814 | -0.0518 | 0.105 | 0.249 | 1.35 | -0.252 | 0.195 |
| TCTTGTAGATCAATAAAGGTTAAGAAAGTGCGCT | 1.87 | 1.1 | 0.821 | 1.1 | 1.72 | 2.05 | -0.219 | 0.571 |
| CGTCCAAGGTCATAGGAGGTCAGTGATGACAGAT | 5.33 | 6.66 | 6.93 | 3.97 | 6.5 | 5.4 | 3.25 | 4.59 |
| ACAGACTGGTGAGTGAAGGTAACTCAGCTGGACG | -0.42 | -0.303 | -0.112 | -0.514 | -0.182 | 0.0338 | -0.517 | -0.299 |
| CGAACCAGGTCAGAACAGGACAGTGAAGGATGAT | 2.14 | 2.84 | 3.33 | 0.868 | 2.06 | 3.69 | 0.812 | 0.276 |
| CCAGACAGGTAAGAAGGTAACTCAGCCTCGATTA | -0.0494 | 0.201 | 0.207 | -0.00945 | 0.0209 | 0.0122 | 0.113 | -0.0609 |

| Sequence | PBM binding z-score [1] | PBM binding z-score [2] | PBM binding z-score [3] | PBM binding z-score [4] | PBM binding z-score [5] | PBM binding z-score [6] | PBM binding z-score [7] | PBM binding z-score [8] |
| --- | --- | --- | --- | --- | --- | --- | --- | --- |
| GATACAGGGTCAAGCCCAGAGTACGCGTATTGAT | 3.52 | 5.73 | 5.47 | 2.9 | 6.59 | 3.45 | 0.87 | 2.39 |
| ATCGAAAGGTCGACGAGGTTAGTATACACCGTTT | 3.1 | 4.27 | 4.18 | 1.45 | 4.55 | 3.37 | 0.478 | 2.31 |
| AATACAGGGTCATCGAAGGCCAGAGTACGCACAG | 3.74 | 5.74 | 5.31 | 3.38 | 6.7 | 4.62 | 1.43 | 3.66 |
| CGAACTAGGTCATTGACAGGGCAGTGAATAGTAA | 2.93 | 5.12 | 4.41 | 2.54 | 2.89 | 2.64 | 0.623 | 1.08 |
| TCTCGGAGGACACGAAATGTCAGAGCTCGACATC | 1.04 | 0.897 | 1.7 | 0.78 | 0.302 | 1.54 | 0.334 | -0.342 |
| TCTTGTAGATCAACAGGAGGTTAAGTAAGATCGA | 0.766 | 1.15 | 0.284 | 0.388 | 1.02 | 1.78 | -0.391 | -0.26 |
| ATCGAAAGGTCGACGAGGTGAGTATACACCGTTT | 3.04 | 4.03 | 3.9 | 1.38 | 4.46 | 3.84 | 0.669 | 0.929 |
| TCATATAGGTAAAAGGCGAAAGTCGGTGTGGTAA | -0.139 | 0.0161 | -0.195 | 1.51 | 0.665 | -0.0856 | -0.0858 | 0.0813 |
| GCGACTGGGGCATCAGCAGGTTGCCATAACTTAA | 0.046 | -0.0231 | -0.244 | -0.343 | -0.273 | -0.00785 | -0.582 | -0.425 |
| GGAACGAGGGTATTCGAGTTGATAGCATGGCGAT | -0.529 | -0.0783 | 0.118 | 0.869 | 0.0441 | 1.82 | -1.03 | 0.63 |
| CCGATTAGTTGACCATAAGGGCAACCGAAGCTCG | 2.01 | 0.824 | 0.774 | 0.777 | 0.56 | 1.7 | 0.965 | 0.334 |
| CCTACTGGGCCACGAACGGTCATTGATTCAGTGA | 1.91 | 0.72 | 1 | -0.535 | -0.0982 | 0.584 | -0.505 | -0.169 |
| CCAGACAGGTGATAGGTAACTCAGTCTGGTACGC | 0.0377 | 0.156 | 0.068 | -0.237 | 0.368 | -0.116 | -0.179 | -0.505 |
| CCTAGCAGGCAAATCTGGGTCACTCAAGGCTTGA | 1.85 | 1 | 0.802 | 0.0934 | 0.625 | 2.89 | 0.513 | -0.357 |
| CCTTGCGGGTCACGAGGTTATAGCACGACGAGCG | 3.64 | 5.78 | 5.02 | 1.62 | 6.53 | 3.68 | 1.34 | 1.93 |
| GCAGACAGGTGAAACGCAGATAACTCAGGGTGGC | -0.0268 | 0.355 | 0.45 | -0.555 | 0.883 | 0.121 | -0.589 | -0.804 |
| TCGAGTAGGTCAGTCGGGGCATTCAGCCAACATA | 2.3 | 2.49 | 3.17 | 0.903 | 1.32 | 2.4 | -0.201 | 1.42 |
